# What was measured:
# [1] = target: T1, Dual specificity tyrosine-phosphorylation-regulated kinase 2 (Homo sapiens) (UniProt Q92630); settings: at 1 µM
# T1 sequence (whole entry): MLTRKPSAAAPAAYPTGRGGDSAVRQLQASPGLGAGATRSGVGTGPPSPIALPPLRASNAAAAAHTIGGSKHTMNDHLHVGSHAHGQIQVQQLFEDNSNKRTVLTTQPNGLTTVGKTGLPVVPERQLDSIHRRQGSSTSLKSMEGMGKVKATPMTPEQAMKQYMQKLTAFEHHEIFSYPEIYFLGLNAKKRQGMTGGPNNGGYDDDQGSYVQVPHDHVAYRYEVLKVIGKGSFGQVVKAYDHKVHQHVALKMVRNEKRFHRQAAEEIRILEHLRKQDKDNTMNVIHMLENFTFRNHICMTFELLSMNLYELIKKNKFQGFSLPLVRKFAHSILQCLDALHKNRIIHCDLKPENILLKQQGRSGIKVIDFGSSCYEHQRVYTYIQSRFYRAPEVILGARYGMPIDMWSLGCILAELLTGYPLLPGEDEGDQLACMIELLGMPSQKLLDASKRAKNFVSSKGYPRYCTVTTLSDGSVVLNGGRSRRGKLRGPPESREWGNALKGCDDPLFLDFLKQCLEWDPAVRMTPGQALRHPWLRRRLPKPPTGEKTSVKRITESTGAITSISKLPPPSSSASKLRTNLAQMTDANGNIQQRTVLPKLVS
# [2] = target: T1, Dual specificity tyrosine-phosphorylation-regulated kinase 2 (Homo sapiens); settings: at 10 µM
# [3] = target: T2, Ephrin type-A receptor 1 (Homo sapiens) (UniProt P21709); settings: at 1 µM
# T2 sequence (whole entry): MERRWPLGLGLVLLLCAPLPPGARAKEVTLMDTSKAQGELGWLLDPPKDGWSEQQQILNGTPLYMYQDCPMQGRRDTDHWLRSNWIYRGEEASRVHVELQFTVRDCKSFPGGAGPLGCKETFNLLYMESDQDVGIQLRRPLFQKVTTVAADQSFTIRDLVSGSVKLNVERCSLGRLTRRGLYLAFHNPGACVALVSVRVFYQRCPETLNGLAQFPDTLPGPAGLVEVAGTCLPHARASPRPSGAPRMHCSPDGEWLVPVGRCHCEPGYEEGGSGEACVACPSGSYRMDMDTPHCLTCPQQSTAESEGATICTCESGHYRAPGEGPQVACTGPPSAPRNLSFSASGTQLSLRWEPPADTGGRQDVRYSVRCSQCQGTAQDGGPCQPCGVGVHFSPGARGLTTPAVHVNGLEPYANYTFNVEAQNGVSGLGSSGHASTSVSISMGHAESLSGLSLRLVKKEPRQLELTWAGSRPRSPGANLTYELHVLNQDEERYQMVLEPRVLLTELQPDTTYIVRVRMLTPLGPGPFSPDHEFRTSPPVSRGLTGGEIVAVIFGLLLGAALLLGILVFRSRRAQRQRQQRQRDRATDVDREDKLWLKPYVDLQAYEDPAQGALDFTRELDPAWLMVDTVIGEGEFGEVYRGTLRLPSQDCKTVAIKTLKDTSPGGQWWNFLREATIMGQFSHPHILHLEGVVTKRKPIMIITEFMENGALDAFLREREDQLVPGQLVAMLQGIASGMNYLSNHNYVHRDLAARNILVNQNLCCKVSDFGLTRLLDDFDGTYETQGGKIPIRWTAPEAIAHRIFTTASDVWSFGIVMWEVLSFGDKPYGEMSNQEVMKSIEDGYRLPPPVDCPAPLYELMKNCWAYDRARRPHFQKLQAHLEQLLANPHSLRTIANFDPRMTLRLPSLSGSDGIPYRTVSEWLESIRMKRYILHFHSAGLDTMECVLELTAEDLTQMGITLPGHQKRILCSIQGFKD
# [4] = target: T2, Ephrin type-A receptor 1 (Homo sapiens); settings: at 10 µM
# [5] = target: T3, Ephrin type-A receptor 3 (Homo sapiens) (UniProt P29320); settings: at 10 µM
# T3 sequence (whole entry): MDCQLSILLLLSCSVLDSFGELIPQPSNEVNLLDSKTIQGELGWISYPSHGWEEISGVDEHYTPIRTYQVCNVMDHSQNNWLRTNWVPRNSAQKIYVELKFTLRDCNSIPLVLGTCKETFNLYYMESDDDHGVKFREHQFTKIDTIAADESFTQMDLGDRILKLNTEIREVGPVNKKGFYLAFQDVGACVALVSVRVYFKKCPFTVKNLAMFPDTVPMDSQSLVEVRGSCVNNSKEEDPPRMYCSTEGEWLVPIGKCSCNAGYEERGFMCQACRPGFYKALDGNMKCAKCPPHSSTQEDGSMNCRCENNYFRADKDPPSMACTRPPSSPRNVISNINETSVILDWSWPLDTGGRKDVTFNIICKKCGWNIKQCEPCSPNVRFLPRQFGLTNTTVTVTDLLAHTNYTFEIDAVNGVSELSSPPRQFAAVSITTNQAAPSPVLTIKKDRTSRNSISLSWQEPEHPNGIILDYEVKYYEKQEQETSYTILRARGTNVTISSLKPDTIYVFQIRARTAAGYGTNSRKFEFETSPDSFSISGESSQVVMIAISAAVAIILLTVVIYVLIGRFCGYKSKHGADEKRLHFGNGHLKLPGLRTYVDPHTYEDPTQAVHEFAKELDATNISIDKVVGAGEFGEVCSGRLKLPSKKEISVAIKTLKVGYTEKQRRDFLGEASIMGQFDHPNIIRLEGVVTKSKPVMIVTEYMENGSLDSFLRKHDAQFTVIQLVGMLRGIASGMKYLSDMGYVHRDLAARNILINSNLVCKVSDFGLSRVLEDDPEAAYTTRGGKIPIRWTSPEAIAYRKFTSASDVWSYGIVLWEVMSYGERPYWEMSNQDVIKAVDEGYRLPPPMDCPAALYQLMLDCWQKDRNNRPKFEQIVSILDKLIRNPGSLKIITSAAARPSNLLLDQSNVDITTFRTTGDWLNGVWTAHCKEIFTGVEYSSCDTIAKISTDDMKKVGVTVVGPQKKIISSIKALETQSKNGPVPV
# [6] = target: Ephrin type-A receptor 7 (Homo sapiens) (UniProt Q15375); settings: at 1 µM
# [7] = target: Ephrin type-A receptor 7 (Homo sapiens) (UniProt Q15375); settings: at 10 µM
# [8] = target: T4, Ephrin type-A receptor 8 (Homo sapiens) (UniProt P29322); settings: at 1 µM
# T4 sequence (whole entry): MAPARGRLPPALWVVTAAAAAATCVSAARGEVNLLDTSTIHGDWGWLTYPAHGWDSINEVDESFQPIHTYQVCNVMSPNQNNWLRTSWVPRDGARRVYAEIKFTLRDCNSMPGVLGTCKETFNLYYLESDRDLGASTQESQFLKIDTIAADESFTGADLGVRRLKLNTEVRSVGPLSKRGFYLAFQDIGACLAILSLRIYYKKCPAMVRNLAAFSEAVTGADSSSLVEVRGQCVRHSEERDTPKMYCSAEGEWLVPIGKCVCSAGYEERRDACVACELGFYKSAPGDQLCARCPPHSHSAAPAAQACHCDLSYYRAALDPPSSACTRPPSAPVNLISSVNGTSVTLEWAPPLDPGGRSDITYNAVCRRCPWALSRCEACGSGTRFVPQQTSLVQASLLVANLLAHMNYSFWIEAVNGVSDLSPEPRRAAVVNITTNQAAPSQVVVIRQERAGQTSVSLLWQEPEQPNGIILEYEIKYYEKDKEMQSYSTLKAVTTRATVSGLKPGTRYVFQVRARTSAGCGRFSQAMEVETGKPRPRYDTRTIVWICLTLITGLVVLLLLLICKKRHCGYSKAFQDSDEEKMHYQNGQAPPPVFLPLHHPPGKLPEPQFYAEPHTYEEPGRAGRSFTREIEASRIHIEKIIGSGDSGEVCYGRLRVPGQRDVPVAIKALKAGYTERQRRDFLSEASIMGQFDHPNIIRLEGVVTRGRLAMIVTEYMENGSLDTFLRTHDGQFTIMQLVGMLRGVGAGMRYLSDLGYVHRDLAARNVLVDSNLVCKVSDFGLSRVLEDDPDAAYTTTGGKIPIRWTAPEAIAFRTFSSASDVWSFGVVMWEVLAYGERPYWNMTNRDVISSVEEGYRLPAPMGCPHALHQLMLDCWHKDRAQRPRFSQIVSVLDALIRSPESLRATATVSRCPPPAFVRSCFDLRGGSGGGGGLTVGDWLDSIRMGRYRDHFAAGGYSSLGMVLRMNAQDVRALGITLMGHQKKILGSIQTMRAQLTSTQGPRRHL
# [9] = target: T4, Ephrin type-A receptor 8 (Homo sapiens); settings: at 10 µM
# [10] = target: Ephrin type-A receptor 2 (Homo sapiens) (UniProt P29317); settings: at 1 µM
# [11] = target: Ephrin type-A receptor 2 (Homo sapiens) (UniProt P29317); settings: at 10 µM
# [12] = target: T3, Ephrin type-A receptor 3 (Homo sapiens); settings: at 1 µM
# [13] = target: Ephrin type-A receptor 4 (Homo sapiens) (UniProt P54764); settings: at 1 µM
# [14] = target: Ephrin type-A receptor 4 (Homo sapiens) (UniProt P54764); settings: at 10 µM
# [15] = target: Ephrin type-A receptor 5 (Homo sapiens) (UniProt P54756); settings: at 1 µM
# [16] = target: Ephrin type-A receptor 5 (Homo sapiens) (UniProt P54756); settings: at 10 µM
# [17] = target: T5, Ephrin type-B receptor 1 (Homo sapiens) (UniProt P54762); settings: at 1 µM
# T5 sequence (whole entry): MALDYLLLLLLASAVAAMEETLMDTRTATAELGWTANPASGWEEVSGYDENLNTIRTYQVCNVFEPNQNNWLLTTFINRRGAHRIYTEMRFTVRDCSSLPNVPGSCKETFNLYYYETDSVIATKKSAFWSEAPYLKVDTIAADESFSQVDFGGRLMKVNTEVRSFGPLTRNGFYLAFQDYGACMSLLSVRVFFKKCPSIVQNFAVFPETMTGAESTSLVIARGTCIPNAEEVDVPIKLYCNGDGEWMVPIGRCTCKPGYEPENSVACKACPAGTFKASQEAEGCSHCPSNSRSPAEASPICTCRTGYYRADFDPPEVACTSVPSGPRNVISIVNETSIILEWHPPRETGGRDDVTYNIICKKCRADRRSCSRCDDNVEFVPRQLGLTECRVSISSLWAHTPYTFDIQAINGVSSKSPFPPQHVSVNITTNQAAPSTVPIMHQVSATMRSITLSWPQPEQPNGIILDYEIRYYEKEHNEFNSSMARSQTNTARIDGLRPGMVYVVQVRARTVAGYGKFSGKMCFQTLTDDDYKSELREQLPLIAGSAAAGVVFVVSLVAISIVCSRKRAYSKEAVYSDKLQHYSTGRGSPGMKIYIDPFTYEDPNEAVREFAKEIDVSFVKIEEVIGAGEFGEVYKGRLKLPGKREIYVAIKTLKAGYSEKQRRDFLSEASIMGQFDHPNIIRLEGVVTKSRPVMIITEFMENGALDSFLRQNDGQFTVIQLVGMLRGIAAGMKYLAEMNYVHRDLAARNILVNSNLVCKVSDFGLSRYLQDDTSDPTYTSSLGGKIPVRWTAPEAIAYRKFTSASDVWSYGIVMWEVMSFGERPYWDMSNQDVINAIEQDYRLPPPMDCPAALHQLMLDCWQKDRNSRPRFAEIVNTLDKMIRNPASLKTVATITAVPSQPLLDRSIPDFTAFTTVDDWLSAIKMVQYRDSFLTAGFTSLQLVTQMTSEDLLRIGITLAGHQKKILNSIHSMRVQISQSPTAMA
# [18] = target: T6, Serine/threonine-protein kinase 17A (Homo sapiens) (UniProt Q9UEE5); settings: at 10 µM
# T6 sequence (whole entry): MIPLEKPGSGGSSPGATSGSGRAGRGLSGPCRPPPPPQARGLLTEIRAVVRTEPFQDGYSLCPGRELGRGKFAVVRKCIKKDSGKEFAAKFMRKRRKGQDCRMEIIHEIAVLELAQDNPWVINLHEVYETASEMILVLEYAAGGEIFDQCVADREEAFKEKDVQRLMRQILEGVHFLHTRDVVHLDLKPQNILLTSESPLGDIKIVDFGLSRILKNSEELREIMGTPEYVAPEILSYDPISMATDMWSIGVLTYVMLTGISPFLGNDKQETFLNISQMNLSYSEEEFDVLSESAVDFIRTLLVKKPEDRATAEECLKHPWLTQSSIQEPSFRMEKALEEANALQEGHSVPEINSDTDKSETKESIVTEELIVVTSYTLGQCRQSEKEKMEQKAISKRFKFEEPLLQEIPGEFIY
# Ephrin type-A receptor 7 (Homo sapiens), sequence (Q15375 28-998 limits assumed): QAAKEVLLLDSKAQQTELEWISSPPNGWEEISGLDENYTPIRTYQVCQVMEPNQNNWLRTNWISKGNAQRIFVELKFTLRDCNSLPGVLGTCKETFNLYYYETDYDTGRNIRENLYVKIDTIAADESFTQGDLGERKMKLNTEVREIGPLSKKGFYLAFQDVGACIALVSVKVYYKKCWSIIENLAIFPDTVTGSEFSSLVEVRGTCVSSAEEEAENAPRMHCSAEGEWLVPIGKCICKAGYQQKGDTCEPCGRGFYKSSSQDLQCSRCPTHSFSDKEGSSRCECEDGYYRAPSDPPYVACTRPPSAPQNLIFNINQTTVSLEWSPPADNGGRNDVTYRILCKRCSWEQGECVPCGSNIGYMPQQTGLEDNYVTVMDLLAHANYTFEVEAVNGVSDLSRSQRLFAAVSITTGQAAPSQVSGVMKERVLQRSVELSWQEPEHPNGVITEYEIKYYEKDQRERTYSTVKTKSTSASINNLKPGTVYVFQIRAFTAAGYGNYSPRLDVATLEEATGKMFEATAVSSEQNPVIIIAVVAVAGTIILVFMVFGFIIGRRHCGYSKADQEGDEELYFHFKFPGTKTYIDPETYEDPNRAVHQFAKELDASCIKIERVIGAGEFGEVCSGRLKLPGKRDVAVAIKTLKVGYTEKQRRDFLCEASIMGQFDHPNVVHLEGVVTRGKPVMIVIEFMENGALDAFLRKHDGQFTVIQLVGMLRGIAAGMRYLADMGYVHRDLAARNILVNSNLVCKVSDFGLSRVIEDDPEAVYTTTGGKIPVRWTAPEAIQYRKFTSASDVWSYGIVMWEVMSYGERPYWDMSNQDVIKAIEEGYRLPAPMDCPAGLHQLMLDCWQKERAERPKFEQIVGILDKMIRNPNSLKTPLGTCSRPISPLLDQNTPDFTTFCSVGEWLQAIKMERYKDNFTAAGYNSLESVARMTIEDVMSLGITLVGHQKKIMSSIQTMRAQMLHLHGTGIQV
# Ephrin type-A receptor 2 (Homo sapiens), sequence (P29317 whole entry): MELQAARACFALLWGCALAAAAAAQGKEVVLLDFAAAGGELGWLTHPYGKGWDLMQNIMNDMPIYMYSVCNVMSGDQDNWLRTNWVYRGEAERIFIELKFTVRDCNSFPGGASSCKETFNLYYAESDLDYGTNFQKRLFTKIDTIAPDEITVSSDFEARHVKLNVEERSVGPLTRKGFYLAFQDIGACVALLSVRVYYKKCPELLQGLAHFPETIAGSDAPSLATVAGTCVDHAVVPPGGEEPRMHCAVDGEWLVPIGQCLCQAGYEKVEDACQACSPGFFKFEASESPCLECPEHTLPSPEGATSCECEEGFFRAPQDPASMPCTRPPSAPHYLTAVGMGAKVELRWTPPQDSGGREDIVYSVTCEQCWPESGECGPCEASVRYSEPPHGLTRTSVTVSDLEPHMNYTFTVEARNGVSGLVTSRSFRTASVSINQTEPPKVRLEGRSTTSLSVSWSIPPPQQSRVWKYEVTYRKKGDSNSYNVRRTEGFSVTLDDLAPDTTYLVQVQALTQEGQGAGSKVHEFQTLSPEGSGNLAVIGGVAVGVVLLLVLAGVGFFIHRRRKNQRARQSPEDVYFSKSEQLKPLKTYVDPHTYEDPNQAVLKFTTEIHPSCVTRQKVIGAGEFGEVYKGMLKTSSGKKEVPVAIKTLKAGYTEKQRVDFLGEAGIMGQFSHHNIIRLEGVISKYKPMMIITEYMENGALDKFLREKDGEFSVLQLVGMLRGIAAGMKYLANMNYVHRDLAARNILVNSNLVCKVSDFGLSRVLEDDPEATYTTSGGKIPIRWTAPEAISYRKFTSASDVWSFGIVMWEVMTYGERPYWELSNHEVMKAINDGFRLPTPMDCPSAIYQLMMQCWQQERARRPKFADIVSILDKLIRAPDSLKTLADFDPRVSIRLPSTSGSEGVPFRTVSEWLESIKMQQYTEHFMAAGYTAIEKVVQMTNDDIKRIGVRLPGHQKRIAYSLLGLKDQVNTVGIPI
# Ephrin type-A receptor 5 (Homo sapiens), sequence (P54756 whole entry): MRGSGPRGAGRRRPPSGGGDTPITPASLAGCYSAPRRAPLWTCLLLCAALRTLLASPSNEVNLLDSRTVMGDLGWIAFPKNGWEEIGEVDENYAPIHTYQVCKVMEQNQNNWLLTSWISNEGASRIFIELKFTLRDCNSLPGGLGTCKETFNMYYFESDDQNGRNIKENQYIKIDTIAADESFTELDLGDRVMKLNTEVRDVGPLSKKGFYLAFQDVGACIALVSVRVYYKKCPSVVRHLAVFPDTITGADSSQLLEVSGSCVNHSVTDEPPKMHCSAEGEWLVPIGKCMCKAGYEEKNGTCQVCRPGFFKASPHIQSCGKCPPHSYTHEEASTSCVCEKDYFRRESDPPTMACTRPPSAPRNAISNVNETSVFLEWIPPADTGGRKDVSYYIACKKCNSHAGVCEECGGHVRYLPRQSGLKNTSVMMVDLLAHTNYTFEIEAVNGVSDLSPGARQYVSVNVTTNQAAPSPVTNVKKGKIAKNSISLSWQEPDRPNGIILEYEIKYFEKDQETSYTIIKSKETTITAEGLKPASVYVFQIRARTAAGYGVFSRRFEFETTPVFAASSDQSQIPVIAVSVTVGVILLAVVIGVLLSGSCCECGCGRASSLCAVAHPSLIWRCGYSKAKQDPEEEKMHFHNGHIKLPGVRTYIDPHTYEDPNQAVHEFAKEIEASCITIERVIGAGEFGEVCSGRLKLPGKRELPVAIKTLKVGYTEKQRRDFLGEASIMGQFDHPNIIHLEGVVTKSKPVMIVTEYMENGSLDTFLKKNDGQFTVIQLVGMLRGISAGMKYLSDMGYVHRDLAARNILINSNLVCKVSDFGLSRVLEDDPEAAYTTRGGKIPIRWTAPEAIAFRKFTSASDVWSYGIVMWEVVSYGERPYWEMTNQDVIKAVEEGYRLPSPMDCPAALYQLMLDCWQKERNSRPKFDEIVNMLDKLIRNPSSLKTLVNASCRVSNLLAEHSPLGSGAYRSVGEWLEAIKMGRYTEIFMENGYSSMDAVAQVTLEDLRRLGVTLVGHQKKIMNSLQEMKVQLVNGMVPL
# Ephrin type-A receptor 4 (Homo sapiens), sequence (P54764 whole entry): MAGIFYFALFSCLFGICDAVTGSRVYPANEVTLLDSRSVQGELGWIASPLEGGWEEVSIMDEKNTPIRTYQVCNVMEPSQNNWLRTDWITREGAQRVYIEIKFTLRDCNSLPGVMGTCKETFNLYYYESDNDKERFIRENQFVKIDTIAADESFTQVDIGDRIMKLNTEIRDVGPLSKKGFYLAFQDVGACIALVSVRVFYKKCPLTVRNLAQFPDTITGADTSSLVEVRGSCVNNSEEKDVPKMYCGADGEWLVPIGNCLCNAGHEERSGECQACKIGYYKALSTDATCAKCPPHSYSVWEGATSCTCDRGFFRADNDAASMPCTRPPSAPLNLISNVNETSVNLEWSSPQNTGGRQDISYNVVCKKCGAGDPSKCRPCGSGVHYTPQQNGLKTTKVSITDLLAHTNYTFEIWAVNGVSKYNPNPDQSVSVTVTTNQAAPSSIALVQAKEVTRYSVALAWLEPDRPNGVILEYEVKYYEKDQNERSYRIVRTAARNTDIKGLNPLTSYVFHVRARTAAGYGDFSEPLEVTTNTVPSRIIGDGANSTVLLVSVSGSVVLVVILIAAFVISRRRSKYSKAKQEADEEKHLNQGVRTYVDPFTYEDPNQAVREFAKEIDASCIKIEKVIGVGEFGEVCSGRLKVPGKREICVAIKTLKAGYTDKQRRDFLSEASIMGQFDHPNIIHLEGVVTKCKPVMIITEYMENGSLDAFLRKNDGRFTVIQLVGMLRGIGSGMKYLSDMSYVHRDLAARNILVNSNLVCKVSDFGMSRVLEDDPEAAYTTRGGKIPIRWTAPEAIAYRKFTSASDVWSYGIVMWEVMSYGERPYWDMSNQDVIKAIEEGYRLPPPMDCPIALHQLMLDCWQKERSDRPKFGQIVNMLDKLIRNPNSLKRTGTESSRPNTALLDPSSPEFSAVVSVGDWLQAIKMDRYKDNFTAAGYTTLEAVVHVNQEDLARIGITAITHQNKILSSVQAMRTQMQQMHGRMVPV
Compound,residual activity [1] [%],residual activity [2] [%],residual activity [3] [%],residual activity [4] [%],residual activity [5] [%],residual activity [6] [%],residual activity [7] [%],residual activity [8] [%],residual activity [9] [%],residual activity [10] [%],residual activity [11] [%],residual activity [12] [%],residual activity [13] [%],residual activity [14] [%],residual activity [15] [%],residual activity [16] [%],residual activity [17] [%],residual activity [18] [%]
Cc1cccc(-c2[nH]c(C(C)(C)C)nc2-c2ccc3c(c2)OCO3)n1,94,104,90,106,96,98,94,99,105,,,,,,,,,
Oc1ccc(-c2nc(-c3ccc(F)cc3)c(-c3ccncc3)[nH]2)cc1,99,76,87,16,81,103,58,93,45,93,57,105,117,87,103,56,115,
COc1cc2ncnc(N3CCN(C(=O)Nc4ccc(Oc5ccccc5)cc4)CC3)c2cc1OC,92,98,85,76,112,95,93,87,99,101,109,98,99,101,117,124,96,101
Cc1cc(Nc2nc(-c3ccccc3)nc3ccccc23)n[nH]1,,41,36,18,8,50,6,,68,75,43,54,,73,,33,,14

# Source: ChEMBL document CHEMBL2218924, “A broad activity screen in support of a chemogenomic map for kinase signalling research and drug discovery” (Biochem J, 2013)
